NPC1 promoter act: qHTS Assay for NPC1 Promoter Activators. Huh7 NPC1 promoter luciferase reporter, 24 h. Potency, µM (top dose mostly 9.22 µM), hits mostly activators. hit rate 2.4% among 320,000; further: nearly all actives have a fitted effect of over 60% in size
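Cells: Huh7 expressing luciferase under the NPC1 promoter, 1500/well. Seeded 2 h, compound added, incubated 24 h at 37 °C. Luciferase reagent, 10 min ambient, then luminescence.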
SMN2 splice up: qHTS Assay for Enhancers of SMN2 Splice Variant Expression. HEK293 SMN2-luciferase splicing reporter, luminescence, 30-36 h. Potency, µM (top dose mostly 46.1 µM), actives largely listed as activators. hit rate 2.8% among 210,000. AID 1458, 2008; further: nearly all actives have a fitted effect of over 55% in size
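qHTS luciferase splicing reporter: luminescence rises when SMN2 exon 7 is included in transfected HEK293 cells. Compound exposure lasted 30-36 h at 37C, with 4.5 mM final sodium butyrate as control, followed by a ONE-Glo read.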
KinaseGlo FLuc: Counterscreen for Luciferase (Kinase-Glo TM) Inhibition | Luciferin 4-monooxygenase (Photuris pensylvanica), Q27757 | Kinase-Glo luciferase, ATP luminescence, 8 min | Potency, µM (doses to about 38.3 µM), hits mostly inhibitors | hit rate 0.28% among 200,000 | AID 1379, 2008; further: nearly all actives have a fitted effect of over 60% in size
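Compounds were added to a substrate mix at pH 7.2 (50 mM imidazole, 10 uM ATP, within the enzyme's linear range), followed by Kinase-Glo detection reagent; luminescence was measured after 8 minutes at ambient temperature.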
ELG1 genotoxic: qHTS screen for small molecules that induce genotoxicity in human embryonic kidney (HEK293T) cells expressing luciferase-tagged ELG1 | hit rate 1.3% among 330,000 | AID 504466, 2011 | Potency, µM (top dose mostly 46 µM), usual class: activators | HEK293T ELG1-luciferase reporter, luminescence, 16 h; further: nearly all actives have a fitted effect of over 60% in size
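HEK293T cells expressing luciferase-tagged ELG1 were treated with compound or DMSO for 16 hr at 37°C. Luciferase activity was then read after 30 min with ONE-Glo at room temperature; rising signal flags genetic stress.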
Rab9 prom act: qHTS Assay for Rab9 Promoter Activators; Huh7 Rab9 promoter-luciferase reporter, luminescence, 24 h; Potency, µM (series often up to 9.22 µM), most hits filed as activators; hit rate 2.8% among 320,000; further: nearly all actives have a fitted effect of over 60% in size
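Promoter activation is measured as luciferase luminescence in Huh7 cells stably transfected with a Rab9 promoter–luciferase construct, following 24 h compound exposure at 37 °C and 10 min reagent incubation at ambient temperature.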
FLuc counter: qHTS profiling assay for firefly luciferase inhibitor/activator using purifed enzyme and Km concentrations of substrates (counterscreen for miR-21 project); AID 588342, 2011; purified FLuc, Km substrates, luminescence inhibition; Potency, µM (highest dose often 57.5 µM), hits mostly inhibitors; hit rate 6.9% among 360,000; further: nearly all actives have a fitted effect of over 55% in size
Target sequence (P08659 whole entry, looked up): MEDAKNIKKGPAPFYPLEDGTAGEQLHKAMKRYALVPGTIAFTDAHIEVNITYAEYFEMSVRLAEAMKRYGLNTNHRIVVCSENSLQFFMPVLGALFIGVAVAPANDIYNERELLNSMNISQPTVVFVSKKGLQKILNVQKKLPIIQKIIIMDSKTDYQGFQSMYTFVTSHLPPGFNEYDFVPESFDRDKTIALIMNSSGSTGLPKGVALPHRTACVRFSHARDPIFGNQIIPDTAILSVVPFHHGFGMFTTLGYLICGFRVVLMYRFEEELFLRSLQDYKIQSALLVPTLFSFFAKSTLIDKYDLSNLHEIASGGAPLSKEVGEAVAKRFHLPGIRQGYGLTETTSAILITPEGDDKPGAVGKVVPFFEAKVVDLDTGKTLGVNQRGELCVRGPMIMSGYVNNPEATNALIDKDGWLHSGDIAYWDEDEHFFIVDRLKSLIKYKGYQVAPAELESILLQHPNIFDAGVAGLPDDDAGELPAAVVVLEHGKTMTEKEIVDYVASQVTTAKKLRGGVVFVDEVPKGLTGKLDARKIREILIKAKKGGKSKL
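Purified P. pyralis luciferase, 10 nM final, with Km-level 10 uM D-luciferin and 10 uM ATP in 50 mM Tris acetate pH 7.5, 10 mM Mg acetate, 0.01% Tween-20, 0.05% BSA; 6-point qHTS titration about 60 µM downward; luminescence read.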
Numbers stand for hits; 0 = inactive; ? = inconclusive; - = no result shown; [ ] = remark or other dose. Only some compounds are listed: those with a hit (about 7.5% of all), similar ones and a draw of the others. The call rests on the fitted dose curve; in most records, active means well fitted curve in the direction sought with a large enough effect; inconclusive means small, poorly fitted or top-dose-only effect, or another doubt; inactive means no such curve, though single readings can be large; an effect the other way counts as inactive or inconclusive.

SMILES	NPC1 promoter act	SMN2 splice up	KinaseGlo FLuc	ELG1 genotoxic	Rab9 prom act	FLuc counter
Cc1ccc(NC(=S)c2nc3ccccc3s2)cc1	1.3µM	?	0	0	2.8µM	0.95µM
O=C(O)c1cc(-c2ccc(-c3c(-c4ccc5c(c4)OCO5)noc3-c3ccsc3)cc2)nc2ccccc12	?	-	-	0	0	19µM
COc1cccc(/C=C/C(=O)c2ccc3c(c2)OCO3)c1OC	0	-	-	?	0	0.95µM
O=C(CSc1ncccc1C(=O)O)c1ccccc1F	0	0	0	0	0	?
CC(=O)c1cc2c(cc1NS(=O)(=O)c1cccc(C(=O)O)c1)OCO2	0	-	-	0	0	0
Cc1ccc(C(=O)NNC(=O)c2nn(-c3ccc(F)cc3)ccc2=O)cc1	0	-	-	0	0	15.1µM
CCC(=O)Nc1cc2nn(-c3ccc(C)cc3)nc2cc1C	?	0	0	?	?	0.11µM
O=C(CCC1CCCC1)Nc1cc(Cl)ccc1N1CCOCC1	0	-	-	0	0	0
CCCc1cnc2c(c1SCC(=O)Nc1ccc([N+](=O)[O-])cc1)c(=O)n(C)c(=O)n2C	-	-	-	-	-	0
Cc1nc(C)c(-c2csc(Nc3ccc(O)c(C(=O)O)c3)n2)s1	0	-	-	0	0	9.5µM
COc1ccc(-c2cc(C(C)=O)c(C)n2CCC(=O)Nc2cc(Cl)ccc2C)cc1	-	-	-	-	-	0
CC1=C(C(=O)Nc2cccnc2)C(c2cccc(F)c2)n2nc(SCc3ccccc3)nc2N1 (stereo not drawn)	-	0	-	-	-	0
O=C(COC(=O)/C=C/c1ccc([N+](=O)[O-])cc1)Nc1ccc2[nH]c(=O)[nH]c2c1	0	-	-	0	0	0
COc1ccccc1NC(=O)Cn1c(=O)c(CNc2ccc(C)cc2)cc2cc3c(cc21)OCCO3	-	-	-	-	-	0
COC(=O)C(CCSC)NC(=O)c1cc2c(n(-c3ccc(C)cc3)c1=O)CC(C)(C)CC2=O (stereo not drawn)	-	0	-	-	-	0
Cc1ccn2cc(CNS(=O)(=O)c3cccs3)nc2c1	0	-	-	0	0	0
CCCc1cc(=O)n2[nH]c(C)nc2n1	0	0	0	0	0	0
O=C(Nc1ccccc1C(=O)Nc1nncs1)c1ccccc1	0	-	-	0	0	21µM
S=c1[nH]nc(-c2cc(-c3ccccc3)n[nH]2)n1/N=C/c1ccccc1	0	-	-	0	0	?
Cc1cc(-c2ccccc2)nc(N/N=C/c2cccnc2)n1	0	-	0	0	0	12µM
O=C(Nc1cccc(Cl)c1)c1cc2c(=O)[nH]c3ccccc3c2s1	-	0	-	-	-	?
COc1c(OC(C)=O)ccc(/C=C/c2ccc3cccc(OCc4ccccc4)c3n2)c1[N+](=O)[O-]	?	0[1.84 µM]	0	0	?	1.5µM
O=C1/C(=C/C=C/c2ccccc2)Oc2c1ccc(O)c2CN1CCN(CCO)CC1	0	-	-	0	0	12µM
CCn1cc(S(=O)(=O)c2ccc(OC)cc2)c(=O)c2cc(F)c(N3CCC(C)CC3)cc21	-	-	-	-	-	0
Cc1nc2ccccn2c1C(=O)Nc1ccc(Cl)cc1	?	0	0	?	?	24µM
SMILES	NPC1 promoter act	SMN2 splice up	KinaseGlo FLuc	ELG1 genotoxic	Rab9 prom act	FLuc counter
COc1ccccc1C(=O)Nc1ccc(N2CCN(S(C)(=O)=O)CC2)cc1	0	?	0	9.2µM	?	?
O=C(Nc1ccc(Cl)cc1C(F)(F)F)C(Sc1cccc[n+]1[O-])c1ccccc1 (stereo not drawn)	0	5.62µM	0	0	0	0
Cc1ccc(C2CC(=O)C=C(Nc3ccc(Cl)cc3)C2)cc1 (stereo not drawn)	0	0	0	0	0	0
O=[N+]([O-])c1ccccc1S(=O)(=O)Nc1ccc(-c2ccc(N3CCOCC3)nn2)cc1	0	-	-	0	0	?
Cc1cc(C)c(OCC(=O)N(Cc2ccc(N(C)C)cc2)CC2CCCO2)c(C)c1 (stereo not drawn)	-	0	-	-	-	0
CCOC(=O)c1csc(NC(=O)c2ccc3c(c2)OCCO3)n1	?	-	-	0	?	3.8µM
COc1cccc(-c2ccc3c(N)c(C(=O)c4ccc(F)cc4)sc3n2)c1	-	0	-	-	-	0
O=C(COc1ccccc1-c1nnc(-c2ccccc2)o1)Nc1ccc(Br)cc1F	-	-	-	-	-	4.8µM
Cc1cc(NC(=O)CSc2nc(-c3cccc(F)c3)nc3c2c(=O)n(C)c(=O)n3C)no1	-	-	-	-	-	0
Cc1ccc2[nH]c3c(c2c1)CC/C(=C/c1ccccc1)C3=O	0	?	0	?	?	4.78µM
COc1ccc(C2CC(=O)N(Cc3ccc(F)cc3)c3ccccc3S2)cc1OC (stereo not drawn)	-	0	-	-	-	0
CC(C)c1ccc(/C=C/C(=O)N2CCCCCC2)cc1	0	0	0	?	0	15µM
Nc1nnc(SCC(=O)Nc2cccc(S(=O)(=O)N3CCOCC3)c2)s1	0	-	-	0	0	0
CCOC(=O)CNC(=O)N1CCc2ccc(NC(=O)c3ccccc3Cl)cc2C1	0	-	-	0	0	?
C=C(C)CN=c1scc(C)n1/N=C/c1ccco1	0	0	0	0	0	0
O=C(O)CCC(=O)Nc1ccc(N2CCCCCC2)cc1	0	?	0	0	0	19µM
O=C(CNC(=O)c1ccc2c(c1)OCO2)N/N=C(Br)/C=C/c1ccccc1	0	0	0	0	0	0
COc1ccc(-c2nc3scc(CCNS(=O)(=O)c4ccc(F)cc4F)n3n2)cc1OC	-	-	-	-	-	0
O=C(COc1ccccc1)Nc1ccccc1Cl	?	0	0	?	?	15.1µM
CCC(=O)N1CCN(c2nc(-c3ccc(Cl)cc3)cs2)CC1	0	0	0	0	0	27µM
CC(C)CCOCC(=O)Nc1cccc(C(=O)O)c1	0.71µM	14µM	0	?	0.5µM	5.4µM
COc1ccc(C(=O)NCc2nnc(SCC(=O)Nc3ccccc3)n2-c2ccccc2)cc1	-	0	-	-	-	0
Cc1cc(C)c2nc(N3CCCC(C(=O)NCCN4CCOCC4)C3)sc2c1 (stereo not drawn)	?	15.8µM	0	?	0	13.5µM
CCC1CO1 (stereo not drawn)	-	0	-	-	-	-
CCC(=O)NC1CC(=O)N(c2ccc3c(c2)OCCO3)C1 (stereo not drawn)	-	-	-	-	-	0
Cc1ccc(N=Nc2ccc(O)c3ncccc23)cc1	0	0	0	?	0	0
O=C(COc1ccc2ccccc2c1Br)Nc1ncn[nH]1	0	0	0	?	0	13.5µM

Bioassay records (PubChem)
